Structures are written as SMILES. Calls of active or inactive are those of the source. How the source made its calls: active means hit-call score of the fitted dose curve at least 0.9, where 1 is the maximum; inactive means score below 0.9.

The assay is described as follows: ATG_GRE_CIS: Attagene CIS-FACTORIAL HepG2 Assay for human Glucocorticoid Response Elements (GRE) (AID 2282947). Particulars: HepG2 GRE cis-reporter, Attagene multiplex mRNA; AC50: actives raise or lower the signal unless noted; outcome: actives raise or lower the signal unless noted. Here is the method: ATG_CIS is a cell-based, multiplexed-readout assay that uses HepG2, a human liver cell line, with measurements taken at 24 hours after chemical dosing in a 24-well plate.ATG_GRE_CIS is one of 52 assay component(s) measured or calculated from the ATG_CIS assay. It is designed to make measurements of mRNA induction, a form of inducible reporter, as detected with fluorescence intensity signals by Reverse transcription polymerase chain reaction (RT-PCR) and Capillary electrophoresis technology.Data from the assay component ATG_GRE_CIS was analyzed into 1 assay endpoint. This assay endpoint, ATG_GRE_CIS, was analyzed with bidirectional fitting relative to DMSO as the negative control and baseline of activity. Using a type of inducible reporter, measures of mRNA for gain or loss-of-signal activity can be used to understand the reporter gene at the transcription factor-level as they relate to the gene NR3C1. Furthermore, this assay endpoint can be referred to as a primary readout, because this assay has produced multiple assay endpoints where this one serves a reporter gene function. To generalize the intended target to other relatable targets, this assay endpoint is annotated to the nuclear receptor intended target family, where the subfamily is steroidal.
Human liver HepG2 cells are transiently transfected with multiple reporter transcription units (MRTUs) in 6-well plates using FuGene 6 reagent (Roche; 3 ml FuGene/1 mg DNA). The MRTU constructs are regulated by a cis-regulating element (promoter). […] A major difference between the CIS and TRANS system is that in CIS activities of endogenous TFs are measured, whereas the TRANS assay evaluates changes in activities of exogenous, chimeric NR-Gal4 proteins. […] At the end of 24 hour incubation, total RNA was isolated using TriZol reagent (Invitrogen). The isolated RNA is then reverse-transcribed using oligo(dT) primer and Mo-MLV reverse transcriptase (Invitrogen) with DNAse I (Ambion) treatment for 30 min. The one-tenth of the produced cDNA was amplified by PCR using Taq DNA polymerase (Invitrogen) and two reporter sequence-specific primers. The PCR products were fluorescently labeled by primer extension with 6-arboxyfluorescein (6-FAM) 5'-labeled reporter sequence-specific primer (2 min at 95 C, 20 s at 68 C and 10 min at 72 C) and these products were digested with 5U of HpaI (New England Biolabs) for 2h at 37 C. The fragments were purified using Qiaquick PCR columns (Qiagen), analyzed on an ABI 3130xL genetic analyzer (Applied Biosystems) with peak positions identified by using a set of X-rhodamine (ROX)-labeled MapMarker1000 molecular weight standards (BioVentures). The raw capillary electrophoresis data was processed using Attagraph software (Attagene).
Turning to `C=CC(=O)OCCC(F)(F)C(F)(F)C(F)(F)C(F)(F)C(F)(F)C(F)(F)C(F)(F)C(F)(F)F`, the outcome was inactive.
Same read-out and setting: the entry for `C=CC(=O)OCCN(CC)CC` is “inactive”; for `CCCCCCCC(OC)OC` it is “inactive”.
Regarding `Nc1ccc(O)c(C(=O)O)c1`, the compound was classed as inactive.
The same measure, in the same setting: the entry for `CCCC=O` is “inactive”.
Same read-out and setting: the entry for `CCOCCOCC` is “inactive”.
Still for that read-out and setting: the value for `c1ccc(CNc2ncnc3c2ncn3C2CCCCO2)cc1` (stereo not given) was “inactive”.
Take `O=C(Nc1cccc([N+](=O)[O-])c1)c1cc2ccccc2cc1O`: the compound was called inactive.
As for `C=C(c1ccc(C(=O)O)cc1)c1cc2c(cc1C)C(C)(C)CCC2(C)C`, the compound was classed as inactive.
Same read-out and setting: the value for `CCN(CCC#N)c1ccccc1` was “inactive”.
For orientation: AC50 means the concentration at which the activity in the assay is half-maximal. With `CCOC(=O)c1nc(C(Cl)(Cl)Cl)n(-c2ccc(Cl)cc2Cl)n1`, the AC50 is 169 µM (active).
Regarding `O=C(O)C(=O)O`, the compound was classed as inactive.
Regarding `Cc1cccc2c1ccc1ccccc12`, the outcome was inactive.
The same measure, in the same setting: the entry for `CC1CCC(C(=O)O)CC1` (stereo not given) is “inactive”.
Regarding `CCCCCCCCCCCCCCCCCC[N+](C)(C)Cc1ccccc1`, the AC50 was 79.2 µM (active).
On the same count and under the same terms, the value for `COc1ccccc1NC(=O)c1cc2ccccc2cc1O` was 100 µM (active).
For `N=C(N)c1ccc(OCCCCCOc2ccc(C(=N)N)cc2)cc1`, the outcome was inactive.
Still for that read-out and setting: the entry for `Oc1cccc2c(O)cccc12` is “inactive”.
The same measure, in the same setting: the entry for `CCCCCc1ccc(O)cc1` is “inactive”; for `CCCCCCCCCCCCOC(=O)c1cc(O)c(O)c(O)c1` it is “inactive”.
Still for that read-out and setting: the value for `CS(=O)(=O)c1ccc([C@@H](CC2CCCC2)C(=O)Nc2cnccn2)cc1Cl` was “inactive”; that for `CCc1ccccc1O` was “inactive”; that for `CCO[Si](C)(C)OCC` was “inactive”.
Consider `CCCCN(C)C`, for which the call was inactive.
Take `COCN(COC)c1nc(N(COC)COC)nc(N(COC)COC)n1`: the call was inactive.
Still for that read-out and setting: the value for `O=S(=O)(O)c1ccccc1` was “inactive”.
The same measure, in the same setting: the value for `CC(C)(C)c1ccc(O)c(O)c1` was “inactive”; that for `Oc1c(Cl)cc(Cl)cc1Sc1cc(Cl)cc(Cl)c1O` was “inactive”.
On the same count and under the same terms, the value for `CC(C)(O)C(=O)c1ccccc1` was “inactive”; that for `CCOC(C)=O` was “inactive”.
On to `C=CCOCC(CO)(CO)CO`, for which the call was inactive.
Turning to `Cc1cncc(C)c1`, the compound was classed as inactive.
On the same count and under the same terms, the value for `CN(C)c1ccc(C(=C2C=CC(=[N+](C)C)C=C2)c2ccccc2)cc1` was “inactive”.
The same measure, in the same setting: the value for `FC(F)=C(F)C(F)(F)C(F)(F)C(F)(F)C(F)F` was “inactive”.
Consider `O=C(c1ccccc1)c1ccccc1`, for which the call was inactive.
Still for that read-out and setting: the value for `COc1cc([N+](=O)[O-])ccc1N` was “inactive”.
Take `CCCCc1oc2ccccc2c1C(=O)c1cc(I)c(OCCN(CC)CC)c(I)c1`: the AC50 is 141 µM (active).
Regarding `CCCCCCCCCCCC`, the outcome was inactive.
On the same count and under the same terms, the value for `OCC(CO)(CBr)CBr` was “inactive”; that for `C=CC(C)(CCC=C(C)C)OC(C)=O` (stereo not given) was “inactive”.

The values above are taken from PubChem BioAssay (EPA / NIEHS).
